Results taken from PubChem BioAssay (NCI).
The panel holds about 83,000 compounds, 20% with a hit somewhere; the sample as a whole holds those more often.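 Treatment: one concentration, 48 hours, 96-well format. Scoring: percent growth, with anything below 10 considered active.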 A number with no mark means an inactive call. Activity calls are given as the source filed them.

tested on: SNB-75 CNS; assay: NCI-60 one-dose screen, 48 h (100 = growth as untreated, 0 = no growth, -100 = all killed); conditions: 10 µM unless noted
Procedure: Growth inhibition of the SNB-75 human tumor cell line is measured as a screen for anti-cancer activity. Cells are grown in 96 well plates and exposed to the test compound for 48 hours. Compounds are tested at a single concentration, which is 10^-5 M for most compounds. The reported endpoint is percent growth (GI% or GIPRCNT), where numbers from 0 - 100% represent growth inhibition, and numbers from -100% - 0 represent cell death. For example, a value of 40 represents 60% growth inhibition. A value of 0 means no net growth occurred over the course of the experiment. A value of -40 indicates 40% of cells at the beginning of the experiment died by the end of the experiment. A value of -100 means all cells are dead at the end of the experiment.
NCI-60 Human Tumor Cell Lines Screen was performed using the standard one-dose NCI protocol, which is described in more detail at https://dtp.cancer.gov/discovery_development/nci-60/default.htm.
Compounds with GIPRCNT values below 10 were considered active. Activity score was based on GIPRCNT using the following formula: […]
Score is 0 for GIPRCNT values of 100 or above, 50 for GIPRCNT values of 0, and 100 for GIPRCNT values of -100.

First: C/C(=N\NC(=S)N1CC2CCC(CC2)C1)c1ccccn1
Second: CSc1nc(C)c(C(=O)CCN2CCN(c3ccccn3)CC2)s1
The growth of the first is lower: 33.8% for the first, 103% for the second.

Compared with `CCSc1nc2ccccc2o1`, `CC(=O)C1Cc2ccccc2C1=O` (stereo not given) is lower in growth: 88.2% for the first, 70.8% for the second.

Going from `Oc1ccc(Br)cc1Sc1cc(Br)ccc1O` to `O=C1c2ccccc2C(=O)c2c(O)c(Cl)cc(O)c21`, the growth rises from 59.4% to 96%.

First: Oc1ccc2ccccc2c1N=Nc1nccs1
Second: Cc1cc(N/N=C/c2ccccn2)nc2ccccc12
The growth of the first is higher: 43.3% for the first, 30.8% for the second.

Compared with `Cc1ccc2c(c1)sc(-c1ccc(N(C)C)cc1)[n+]2C`, `CCN(CC)CC(O)c1cc(-c2ccc(Cl)cc2)nc2cc(Cl)ccc12` (stereo not given) is higher in growth: 14.2% for the first, 38.3% for the second.

Going from `COc1cc(NC(=O)C2=C(C)NC(C)=C(C(=O)Nc3cc(OC)c(Cl)cc3OC)C2c2cccc([N+](=O)[O-])c2)c(OC)cc1Cl` to `CCC1C[N+]2=C(c3cc(OC)c(OC)cc3CC2)c2c1cc1n2CCc2cc(OC)c(OC)cc2-1` (stereo not given), the growth falls from 45.3% to 24.5%.

Compared with `Cc1ccc(N2C(=O)C=CC2=O)cc1`, `CCc1cccc(CC)c1N1C(=O)C=CC1=O` is higher in growth: 89.6% for the first, 93.8% for the second.

First: CCC(=O)c1cc([N+](=O)[O-])c(Br)s1
Second: Cc1cc(Br)c2nsnc2c1[N+](=O)[O-]
The growth of the first is higher: 95.7% for the first, 50.1% for the second.

Compared with `CCC(C)(O)Cc1ccc(Cl)cc1` (stereo not given), `CCCCC(CCc1ccc([N+](=O)[O-])cc1)(C(C)=O)C(=O)OCC` (stereo not given) is lower in growth: 88.2% for the first, 85.1% for the second.

Compared with `Nc1nc2ncc(CNc3ccc(C(=O)NC(CCC(=O)NC(CCC(=O)NC(CCC(=O)NC(CCC(=O)NC(CCC(=O)O)C(=O)O)C(=O)O)C(=O)O)C(=O)O)C(=O)O)cc3)nc2c(=O)[nH]1` (stereo not given), `O=C(Cc1nc2cc(Cl)c(Cl)cc2nc1CC(=O)c1ccccc1)c1ccccc1` is lower in growth: 107% for the first, 70.4% for the second.

First: Cc1nc([N+](=O)[O-])c(Sc2nncc(-c3ccccc3)n2)n1C
Second: Nc1cccc2cccc([N+](=O)[O-])c12
The growth of the first is lower: 76.6% for the first, 81.8% for the second.

Going from `C[n+]1ccccc1C[n+]1ccccc1` to `O=C(/C=C/c1ccccc1)c1ccccc1O`, the growth falls from 101% to 63.7%.

Compared with `O=C(c1ccccc1)C(O)C(Br)(CBr)c1ccccc1` (stereo not given), `O=C(C[P+](c1ccccc1)(c1ccccc1)c1ccccc1)c1ccccc1` is lower in growth: 99.5% for the first, 83.6% for the second.

`CC(C)=C1C=C2CC[C@@H]3[C@](C)(CCC[C@@]3(C)C(=O)O)[C@H]2CC1` and `COc1ccc2c(c1OC)OCC(CN(C)C)C2=O` (stereo not given) are the same in growth: 93.4% for the first, 93.4% for the second.

First: O=C1/C(=C/c2ccccn2)CCc2ccccc21
Second: O=C/C=C/c1ccc([N+](=O)[O-])cc1
The growth of the first is lower: 97.7% for the first, 98.9% for the second.

For `O=C(OC12CC3CC(CC(C3)C1)C2)c1ccc(NCc2cc(O)ccc2O)cc1`, the growth was -39.5% (active).
For `Cn1ccc(=Nc2ccc(NC(=O)c3ccc(N=c4ccn(C)c5ccc([N+](=O)[O-])cc45)cc3)cc2)cc1`, the growth was -9.29% (active).
`CCCCCCC1N=C(N)N=C(N)N1c1cccc(Cl)c1` (stereo not given) was tested, and the growth was -0.752% (active).
`CCCCCCCCCCCCSC(=N)N` was tested, and the growth was 8.5% (active).
For `CCCCCCCCCCCC[n+]1ccccc1` (tested in a mixture with another compound), the growth was -45.9% (active).
`CCCOC(=O)c1nc(N(CC2CCCCC2)C(=O)NC)sc1/N=C/c1ccccc1` was tested, and the growth was -11.1% (active).
`CCN1CCCC(Nc2cc(C)nc(/N=C(/N)Nc3ccc(Cl)c(Cl)c3)n2)C1` (stereo not given) was tested, and the growth was -76.8% (active).
`CC(C)N=C(N)/N=C(\N)Nc1ccc2ccc3ccccc3c2c1` was tested, and the growth was -20.7% (active).
In the case of `NC1=C(Br)C(=O)c2ncccc2C1=O`, the growth was -84.2% (active).
For `Cc1ccc(NC2=CC(=O)C(=O)c3ccccc32)cc1`, the growth was -18.7% (active).
